Several values for one entry are separate records, joined by “and”; a condition that tells them apart may be missing. Equal entries are not always repeated. Records with an inconclusive call do not appear. More than one record can exist for a structure, and the calls need not agree. Activity calls are given as the source filed them. How the source made its calls: active means hit-call score of the fitted dose curve at least 0.9, where 1 is the maximum; inconclusive means response in the unintended direction; inactive means score below 0.9.

Chain of Nuclear receptor subfamily 4 group A member 2 (Homo sapiens) (P43354 whole entry, looked up): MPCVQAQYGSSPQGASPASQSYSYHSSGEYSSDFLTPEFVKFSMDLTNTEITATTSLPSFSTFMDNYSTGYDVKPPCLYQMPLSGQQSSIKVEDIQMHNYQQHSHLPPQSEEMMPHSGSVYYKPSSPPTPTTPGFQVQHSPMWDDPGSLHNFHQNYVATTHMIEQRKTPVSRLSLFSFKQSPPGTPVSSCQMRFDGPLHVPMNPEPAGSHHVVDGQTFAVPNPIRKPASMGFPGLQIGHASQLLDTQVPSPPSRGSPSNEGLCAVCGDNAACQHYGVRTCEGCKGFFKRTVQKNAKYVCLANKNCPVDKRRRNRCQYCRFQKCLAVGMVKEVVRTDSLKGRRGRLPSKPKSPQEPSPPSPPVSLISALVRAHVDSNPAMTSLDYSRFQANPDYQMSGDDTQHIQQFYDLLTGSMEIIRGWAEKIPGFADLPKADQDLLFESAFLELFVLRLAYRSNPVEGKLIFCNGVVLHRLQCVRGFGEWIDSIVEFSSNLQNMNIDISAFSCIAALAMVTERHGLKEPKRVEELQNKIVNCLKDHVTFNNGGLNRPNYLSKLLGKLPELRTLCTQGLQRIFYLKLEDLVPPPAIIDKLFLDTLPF

The target of the assay is Nuclear receptor subfamily 4 group A member 2 (Homo sapiens) (UniProt P43354). The experiment in a line: ATG_NURR1_TRANS: Attagene TRANS-FACTORIAL HepG2 Assay for human Nuclear Receptor Related Protein 1 (NURR1) (AID 2282985). The conditions noted are these: HepG2 Attagene TRANS reporter, mRNA readout. The procedure:
ATG_TRANS is a cell-based, multiplexed-readout assay that uses HepG2, a human liver cell line, with measurements taken at 24 hours after chemical dosing in a 24-well plate.ATG_NURR1_TRANS is one of 30 assay component(s) measured or calculated from the ATG_TRANS assay. It is designed to make measurements of mRNA induction, a form of inducible reporter, as detected with fluorescence intensity signals by Reverse transcription polymerase chain reaction (RT-PCR) and Capillary electrophoresis technology.Data from the assay component ATG_NURR1_TRANS was analyzed into 1 assay endpoint. This assay endpoint, ATG_NURR1_TRANS, was analyzed in the positive analysis fitting direction relative to DMSO as the negative control and baseline of activity. Using a type of inducible reporter, measures of mRNA for gain-of-signal activity can be used to understand the reporter gene at the transcription factor-level as they relate to the gene NR4A2. Furthermore, this assay endpoint can be referred to as a primary readout, because this assay has produced multiple assay endpoints where this one serves a reporter gene function. To generalize the intended target to other relatable targets, this assay endpoint is annotated to the nuclear receptor intended target family, where the subfamily is orphan.
Human liver HepG2 cells are transiently transfected with multiple reporter transcription units (MRTUs) in 6-well plates using FuGene 6 reagent (Roche; 3 ml FuGene/1 mg DNA). The MRTU constructs are regulated by a cis-regulating element (promoter). […] A major difference between the CIS and TRANS system is that in CIS activities of endogenous TFs are measured, whereas the TRANS assay evaluates changes in activities of exogenous, chimeric NR-Gal4 proteins. […] At the end of 24 hour incubation, total RNA was isolated using TriZol reagent (Invitrogen). The isolated RNA is then reverse-transcribed using oligo(dT) primer and Mo-MLV reverse transcriptase (Invitrogen) with DNAse I (Ambion) treatment for 30 min. The one-tenth of the produced cDNA was amplified by PCR using Taq DNA polymerase (Invitrogen) and two reporter sequence-specific primers. The PCR products were fluorescently labeled by primer extension with 6-arboxyfluorescein (6-FAM) 5'-labeled reporter sequence-specific primer (2 min at 95 C, 20 s at 68 C and 10 min at 72 C) and these products were digested with 5U of HpaI (New England Biolabs) for 2h at 37 C. The fragments were purified using Qiaquick PCR columns (Qiagen), analyzed on an ABI 3130xL genetic analyzer (Applied Biosystems) with peak positions identified by using a set of X-rhodamine (ROX)-labeled MapMarker1000 molecular weight standards (BioVentures). The raw capillary electrophoresis data was processed using Attagraph software (Attagene).
In the case of `CCCCC(CC)C(=O)O` (stereo not given), the compound was classed as inactive.

For `CCN(CC)CC`, the call was inactive.

On to `COC(=O)C(F)(F)C(F)(F)C(F)(F)F`, for which the compound was classed as inactive.

In the case of `OCC1CCC(CO)CC1` (stereo not given), the outcome was inactive.

Consider `COc1ccccc1NC(=O)c1cc2ccccc2cc1O`, for which the outcome was inactive.

With `O=C(NO)c1ccccc1`, the compound was classed as inactive; the AC50 (usually the midpoint of the concentration-response curve, whichever way the signal moves) was 57.6 µM (active) and 40.3 µM (active) and 58 µM (active).

Turning to `CCOC=C(C(=O)OCC)C(=O)OCC`, the outcome was inactive.

With `NC(C(F)(F)F)C(F)(F)F`, the compound was called inactive.

With `FC(F)(F)C(F)(F)C(F)(F)Br`, the compound was classed as inactive.

As for `Cc1ccccc1OCC(=O)O`, the compound was classed as inactive.

On to `O=C(c1cc(O)c(O)c(O)c1)c1ccc(O)c(O)c1O`, for which the result was inactive.

As for `O=C1c2ccc(O)c(O)c2C(=O)c2c(O)ccc(O)c21`, the call was inactive.

In the case of `CCCCCCCCCCCC(=O)O`, the call was inactive.

With `CCCCCCOC(=O)c1ccc(O)cc1`, the AC50 was 51.4 µM (active).

As to `C[C@]12CC[C@@H]3c4ccc(O)cc4CC[C@H]3[C@@H]1C[C@@H](O)[C@@H]2O`, the outcome was inactive.

Take `OCC(CO)(CBr)CBr`: the compound was called inactive.

`CC1CCC(CO)CC1` (stereo not given): the outcome was inactive.

In the case of `CCCCc1ccc2ccccc2c1S(=O)(=O)O`, the result was inactive.

For the compound `C=CC(=O)OCCC(F)(F)C(F)(F)C(F)(F)C(F)(F)C(F)(F)C(F)(F)C(F)(F)C(F)(F)F`, the compound was called inactive.

On to `O=C(CC(=O)C(F)(F)C(F)(F)C(F)(F)F)c1cccs1`, for which the call was inactive.

As for `CC(C)(C)c1ccc(CCC=O)cc1`, the compound was called inactive.

For `Nc1cc(Cl)c(-c2cc(Cl)c(N)cc2Cl)cc1Cl`, the outcome was inactive.

As to `CCCCCCCC(OC)OC`, the outcome was inactive.

Regarding `COc1cccc(O)c1`, the result was inactive.

As for `CCC(C)c1ccccc1O` (stereo not given), the result was inactive.

On to `CCOC(OCC)C(=O)c1ccccc1`, for which the compound was called inactive.

Consider `Cc1ccccc1C(OCCN(C)C)c1ccccc1` (stereo not given), for which the compound was called inactive.

`CCCCCCCCCCCCCCC`: the call was inactive.

In the case of `Cc1cccc2c1ccc1ccccc12`, the outcome was inactive.

For `Brc1ccc(Oc2ccc(Br)cc2Br)cc1`, the compound was called inactive.

As to `FC1(F)C=CC(F)(F)C1(F)F`, the outcome was inactive.

In the case of `CC(C)(c1ccc(Oc2ccc(N)cc2)cc1)c1ccc(Oc2ccc(N)cc2)cc1`, the AC50 is 7.23 µM (active).

For `NS(=O)(=O)O`, the compound was called inactive.

In the case of `O=C(O)CN(CCCN(CC(=O)O)CC(=O)O)CC(=O)O`, the compound was called inactive.

Turning to `CCC1CO1` (stereo not given), the call was inactive.

For `C=CCOCC(CO)(CO)CO`, the compound was called inactive.

On to `Clc1ccc(Nc2nnc(Cc3ccncc3)c3ccccc23)cc1`, for which the AC50 was 42 µM (active).

Regarding `CC(C)(C)C1CCCCC1O` (stereo not given), the result was inactive.

As for `NCCN`, the call was inactive.

The values above are taken from PubChem BioAssay (EPA / NIEHS).
